Screening results: PubChem, several laboratories
tim23-1 inh: tim23-1 yeast growth inhibition | S. cerevisiae tim23-1 growth, BacTiter-Glo luminescence, 24 h | inhibition, % at 20 µM | 1.3% of 330,000 active;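 active = growth inhibition of the mutant yeast at or above 50%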;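 note: temperature-sensitive mutant grown at 25 °C; plate controls were DMSO-treated mutant yeast for no effect and medium wells lacking yeast for full effect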
TIM10 inh: TIM10 yeast growth inhibition. inhibition, % at 10 µM. S. cerevisiae TIM10 strain growth, BacTiter-Glo luminescence, 24 h. 1.4% of 330,000 active. AID 463195;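 active = inhibition of 40% or more at the single tested concentration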;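 note: wild-type TIM10 isogenic control strain grown at permissive 25 °C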
NALP3 yeast inh: inhibitors of NALP3 inflammasome in yeast. Yeast reconstituted NLRP3/ASC/caspase-1, beta-gal luminescence, 24 h. inhibition, % at 10 µM. 0.39% of 330,000 active;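 active = inhibition of 50% or more; inactive = inhibition below 50%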;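 note: plate controls were induced DMSO wells for no effect and uninduced yeast grown without galactose for full effect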
PfHsp90 yeast 2: reduces growth (ATP signal) of yeast expressing P. falciparum Hsp90; S. cerevisiae expressing PfHsp90, BacTiter-Glo ATP, 48 h; yeast lacking PDR1 and PDR3 efflux regulators; 0.32% of 310,000 active; inhibition, % at 9.4 µM;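 active = every replicate shows inhibition above about 80%, whatever the replicate mean, limit read from the data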;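 note: 0% = DMSO neutral controls and 100% = 20 µM radicicol positive controls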
tim10-1 inh: inhibits growth of tim10-1 mutant yeast. S. cerevisiae tim10-1 ts strain growth, BacTiter-Glo, 24 h. inhibition, % at 20 µM. 2.2% of 330,000 active. AID 463190;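 active = inhibition of at least 40%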;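 note: mutant grown at 25 °C; 0% = DMSO wells with yeast and 100% = wells holding no yeast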
NALP3 yeast conf: NALP3 inhibition confirmation in yeast. inhibition, % at 10 µM. yeast expressing human NALP3, luminescence. 81% of 1,300 active. shares compounds with NALP3 yeast inh. AID 435006; in the data active = inhibition above about 48%
Casp1-ASC yeast: active in yeast caspase-1-ASC counter-screen for NALP3 inhibitors. shares compounds with NALP3 yeast inh. yeast expressing Caspase-1-ASC, luminescence counter screen. AID 488784. 66% of 1,000 active. inhibition, % at 10 µM
NALP3 yeast rt: yeast NALP3 inhibition, confirmed on retest. shares compounds with NALP3 yeast inh. yeast expressing human NALP3, luminescence read-out. inhibition, % at 10 µM. 53% of 1,000 active. AID 488794
tim10-1 confirm: confirmation of tim10-1 mutant yeast growth inhibitors; inhibition, % at 20 µM; AID 463213; shares compounds with tim10-1 inh; 56% of 7,400 active; S. cerevisiae tim10-1 ts strain growth, BacTiter-Glo, 24 h;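 active = inhibition of yeast growth at or above a set limit in either of two repeat tests at 20 µM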;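 note: tim10-1 mutant grown at permissive 25 °C to find synthetic lethal compounds; 0% = DMSO yeast wells and 100% = medium wells without yeast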
TIM10 conf: confirmation of TIM10 yeast growth inhibitors; AID 463215; shares compounds with TIM10 inh; 63% of 4,600 active; S. cerevisiae tim10 strain growth, BacTiter-Glo luminescence, 24 h; inhibition, % at 10 µM;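 active = inhibition of yeast growth at or above a set limit in either of two replicates at 10 µM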;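 note: this counterscreen used the strain with wild-type TIM10; 0% = yeast with DMSO and 100% = medium wells lacking yeast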
An asterisk follows results filed as active; / = no result shown. Rows were chosen to be rich in hits. Some 3.7% of all compounds tested hit in one or more screens of this group. Cut-off read from the data, not from the text of the source, unless noted: active = inhibition above about 50%; inactive = the rest.

SMILES | tim23-1 inh | TIM10 inh | NALP3 yeast inh | PfHsp90 yeast 2 | tim10-1 inh | NALP3 yeast conf | Casp1-ASC yeast | NALP3 yeast rt | TIM10 conf | others
CC1CCc2c(C(=O)Nc3nccs3)csc2C1 (stereo not given) | 42.7 | 43.5* | 58.1* | -36.5 | 34.2 | 69.2* | 76.8* | 46.0 | 43.4*
Oc1ccc2ccccc2c1/C=N/n1cnnc1 | 10.6 | 5.3 | 6.4 | / | 5.2 | / | / | / | /
O=C(CCOc1ccccc1)Nc1ccnn1C1CCN(CCc2ccccc2)CC1 | 4.5 | -0.9 | 6.6 | 12.3 | -10.2 | / | / | / | /
COc1ccccc1CCC(=O)NCCCn1ccc2ccccc21 | 22.4 | -9.4 | 32.7 | -32.1 | 29.8 | / | / | / | /
O/N=C/c1cc(Br)cc(Br)c1OCc1ccccc1 | 23.6 | -35.7 | -102.4 | -22.9 | 36.6 | -40.0 | / | / | /
COC(=O)COc1ccc(-c2ccc(F)cc2)cc1C=O | 39.2 | 74.2* | 55.7* | 10.8 | 61.9* | 55.3* | 57.6* | 27.6 | 80.2* | tim10-1 confirm=65.3*
CC(C)(C)NC(=O)CN(C(=O)CS(=O)CC(=O)Nc1ccc(F)cc1)c1ccc(F)c(Cl)c1 (stereo not given) | 10.4 | -0.2 | 0.8 | 6.7 | 6.0 | / | / | / | /
O=C1/C(=C/c2cccs2)SC(=S)N1c1cccc(O)c1 | 47.2 | 60.8* | 80.5* | 7.7 | 41.0* | 88.0* | 93.5* | 87.7* | 61.0* | tim10-1 confirm=56.8*
COc1ccc(C(=O)NNC(=S)NC(=O)c2cccc([N+](=O)[O-])c2)cc1 | 5.4 | 2.6 | 21.5 | 6.4 | -3.1 | / | / | / | /
Cc1ccc(N/N=C(\C#N)C(N)=S)cc1C | 30.3 | 42.2* | 66.9* | -22.4 | 37.7 | 55.5* | 41.6 | 40.8 | 25.9
CCOc1c(C)cnc2c1c(=O)n(Cc1ccc(Cl)cc1)c(=O)n2C | -4.2 | 1.3 | 24.2 | 3.6 | 5.3 | / | / | / | /
CCCc1cc(-c2nc(-c3ccc(Br)cc3)cs2)ccn1 | 32.1 | 24.4 | -24.3 | -35.5 | 32.7 | / | / | / | /
O=C(N/N=C/c1cc([N+](=O)[O-])ccc1Cl)c1cc(-c2ccccc2)nc2ccccc12 | -2.9 | -21.0 | -1.7 | -38.6 | -9.1 | / | / | / | /
COCCN(C/C=C/c1ccccc1)C/C=C/c1ccccc1 | 18.7 | -22.9 | 31.8 | -8.4 | -1.8 | / | / | / | /
CCOC(=O)/C(=N\Nc1ccc(Cl)cc1)c1csc(Nc2ccccc2)n1 | 23.2 | 38.6 | 26.1 | -10.1 | 39.0 | / | / | / | /
CCN1/C(=C/c2ccc3cc(C)ccc3[n+]2CC)Sc2ccccc21 | 35.0 | 65.6* | 55.6* | 92.0* | 65.3* | 67.8* | 99.6* | 98.8* | 75.2* | tim10-1 confirm=44.5*
O=C(CCl)Oc1ccc2occ(C(=O)c3cccs3)c2c1 | -20.4 | 60.6* | 72.8* | 1.2 | 16.9 | 85.5* | / | / | 40.6*
CS(=O)(=O)c1sc(C#N)c2c1C(=O)CC(c1ccccc1)C2 (stereo not given) | -12.5 | 42.4* | 51.0* | -59.4 | 21.4 | 38.8 | / | / | 42.3*
Cc1ccc(C(=O)/C=C/c2ccc3c(c2)OCO3)o1 | 10.9 | -2.0 | 12.9 | -8.9 | 15.2 | / | / | / | /
C/C(=N\NC(=O)c1ccc(Cl)c(Cl)c1)c1ccccn1 | 49.1 | 23.2 | 52.6* | -28.3 | 51.9* | 79.7* | / | / | / | tim10-1 confirm=47.3*
Cc1noc(/C=C/c2cccnc2)c1[N+](=O)[O-] | 43.7 | 56.5* | 80.1* | -31.9 | 54.7* | 87.3* | 84.6* | 54.2* | 74.9* | tim10-1 confirm=57.2*
N#Cc1nc(-c2cccs2)oc1NCCc1ccccc1 | 36.3 | 64.8* | 70.6* | / | 57.0* | 77.0* | 70.0* | 62.6* | 67.8* | tim10-1 confirm=38.1*
Nn1c(SCc2ccc(Br)cc2)nnc1-c1ccccn1 | 40.7 | 45.7* | 64.6* | 20.3 | 16.2 | 67.2* | 53.9* | 56.1* | 59.8*
Cc1ccc(C(=O)/C=C/Nc2ccccn2)cc1 | 29.7 | 43.3* | 53.0* | 2.8 | 3.0 | 20.4 | / | / | 30.0
COC(=O)Cn1cnc2c(Cl)nc(F)nc21 | 27.5 | -3.3 | / | 2.2 | 1.4 | / | / | / | /
N#CCCn1cc(C(=O)CN2C(=O)C(=O)N(C3CCCC3)C2=O)c2ccccc21 | 16.3 | 5.4 | 17.0 | / | 5.5 | / | / | / | /
